Measurements reported in PubChem BioAssay AID1159580 (chemical genetic matrix, 2015).
Where “and” joins values, the source holds several entries; their conditions need not be identical. Equal values may be shown once. Hit rate of the full screen: of about 5,500 compounds, about 2,000 (36%) were called active. Another 18% or so got no clear call; they are omitted. No stated cut-off is given here; in the data, active means normalized growth mostly below about 0.91 (no sharp cut-off); inconclusive means no clear call, values can overlap the other calls; inactive means mostly above about 0.92. The list shows a part of the results.

Experiment: chemical genetic growth profiling, strain panel (AID 1159580);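 further: tested at 20 µM; growth read once vehicle control cultures reached saturation at 30 °C; 1 = growth at the plate median or of vehicle wells; lower values mean less growth of the strain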
Details: S. cerevisiae deletion strains, growth OD
[1] = locus YAL013W, strain DEP1, hits give low values
[2] = locus YAL040C, strain CLN3, hits give low values
[3] = locus YCL061C, strain MRC1 (second series), hits give low values
[4] = locus YDR150W, strain NUM1, hits give low values
[5] = locus YDR363W, strain ESC2, hits give low values
[6] = locus YER002W, strain NOP16, hits give low values
[7] = locus YGR078C, strain PAC10, hits give low values
[8] = locus YJR075W, strain HOC1, hits give low values
[9] = locus YMR307W, strain GAS1, hits give low values
[10] = locus YNL153C, strain GIM3, hits give low values
[11] = locus YNL175C, strain NOP13, hits give low values
[12] = locus YNL197C, strain WHI3, hits give low values
[13] = locus YNL224C, strain SQS1, hits give low values
[14] = locus YOR083W, strain WHI5 (second series), hits give low values
[15] = locus YPL055C, strain LGE1, hits give low values
[16] = locus YPL241C, strain CIN2, hits give low values
[17] = locus YGR229C, strain SMI1, hits give low values
[18] = locus YMR263W, strain SAP30, hits give low values
[19] = locus YNL322C, strain KRE1, hits give low values
[20] = locus YDL101C, strain DUN1, hits give low values
[21] = locus YHR030C, strain SLT2, hits give low values
[22] = locus YHR079C, strain IRE1, hits give low values
[23] = locus YJL095W, strain BCK1, hits give low values
[24] = locus YJR066W, strain TOR1, hits give low values
[25] = locus YLR113W, strain HOG1, hits give low values
[26] = locus YNL183C, strain NPR1, hits give low values
[27] = locus YOR061W, strain CKA2, hits give low values
[28] = locus YOR231W, strain MKK1, hits give low values
[29] = locus YPL256C, strain CLN2, hits give low values

Measured: normalized growth

CCCn1cnc2c1c(=O)n(CCCCC(C)=O)c(=O)n2C
inactive: [1] 1.01 | [2] 0.997 | [3] 1.01 | [4] 1.01 | [5] 0.961 | [6] 1.02 | [7] 1.01 | [8] 1.02 | [9] 1.01 | [10] 1.04 | [11] 1.01 | [12] 0.996 | [13] 1.01 | [14] 1.01 | [15] 1.02 | [16] 1.01

COC[C@H]1OC(=O)c2coc3c2[C@@]1(C)C1=C(C3=O)C2CCC(=O)[C@@]2(C)C[C@H]1OC(C)=O (stereo partly specified)
active: [2] 0.0731 | [3] 0.141 | [4] 0.136 | [5] 0.206 | [6] 0.0648 | [17] 0.0613 | [18] 0.0519 | [9] 0.0665 | locus YNL128W, strain TEP1, hits give low values 0.143 | [10] 0.101 | [12] 0.0727 | [13] 0.0711 | [19] 0.33 | [14] 0.359 | [15] 0.119
inactive: [7] 0.994 | [11] 1

CN1C(=O)CCC1c1cccnc1 (stereo unspecified)
inactive: [1] 1.02 | [2] 1.02 | [6] 1 | [8] 1.01 | [11] 0.999 | [13] 1.01 | [14] 1.02 | [16] 1.01

CN1C(=O)CC[C@H]1c1cccnc1
inactive: locus YBR021W, strain FUR4, hits give low values 1 | locus YBR229C, strain ROT2, hits give low values 1 | locus YCL029C, strain bik1, hits give low values 1.02 | locus YDL035C, strain GPR1, hits give low values 1.02 | locus YDL074C, strain BRE1, hits give low values 1.04 | [20] 1.01 | locus YDL134C, strain PPH21, hits give low values 1 | locus YDL185W, strain tfp1, hits give low values 1.03 | locus YDL192W, strain arf1, hits give low values 1.01 | locus YDR101C, strain arx1, hits give low values 1.05 | [4] 0.992 | locus YDR162C, strain NBP2, hits give low values 1.01 | locus YDR318W, strain mcm21, hits give low values 1.02 | locus YDR388W, hits give low values 1.02 | locus YDR502C, strain sam2, hits give low values 1.04 | locus YEL061C, strain CIN8, hits give low values 0.993 | locus YER110C, hits give low values 1.03 | locus YER155C, strain BEM2, hits give low values 0.992 | locus YER167W, strain BCK2, hits give low values 0.997 | locus YGL078C, strain dbp3, hits give low values 1.03 | locus YGL086W, strain mad1, hits give low values 1.03 | locus YGL248W, strain PDE1, hits give low values 1.02 | locus YGR135W, strain pre9, hits give low values 1.01 | [17] 1.01 | locus YGR252W, strain gcn5, hits give low values 1.11 | [21] 0.997 and 1.05 | locus YHR079C, strain IRE1 (second series), hits give low values 1.03 | [22] 1.04 | locus YHR094C, strain hxt1, hits give low values 1.01 | locus YHR129C, strain ARP1, hits give low values 0.993 | locus YHR200W, strain rpn10, hits give low values 1.01 | locus YIL066C, strain RNR3, hits give low values 1.01 | locus YIL073C, strain SPO22, hits give low values 1.07 | locus YIL125W, strain kgd1, hits give low values 1.02 | locus YIR030C, strain dcg1, hits give low values 1.02 | [23] 1.01 and 1.02 | locus YJL134W, strain LCB3, hits give low values 0.996 | locus YJL168C, strain set2, hits give low values 1 | locus YJL187C, strain SWE1 (second series), hits give low values 1.01 | locus YJR043C, strain POL32, hits give low values 1.02 | [24] 0.992 | locus YKL009W, strain mrt4, hits give low values 1.03 | locus YKL068W, hits give low values 1.01 | locus YKL085W, strain MDH1 (second series), hits give low values 1.01 | locus YKL085W, strain MDH1, hits give low values 1.01 | locus YKL190W, strain CNB1, hits give low values 1 | locus YKR001C, strain vps1, hits give low values 1.03 | locus YLR039C, strain RIC1, hits give low values 1.02 | locus YLR058C, strain SHM2, hits give low values 1 | locus YLR102C, strain apc9, hits give low values 1.02 | [25] 1.06 | locus YLR262C, strain YPT6, hits give low values 1.04 | locus YLR268W, strain sec22, hits give low values 1.03 | locus YLR330W, strain CHS5, hits give low values 0.999 | locus YLR342W, strain FKS1 (second series), hits give low values 1.01 | locus YLR371W, strain rom2, hits give low values 0.983 | locus YLR418C, strain cdc73, hits give low values 1.03 | locus YML016C, strain PPZ1, hits give low values 0.993 | locus YML032C, strain rad52, hits give low values 1.02 | locus YML124C, strain tub3, hits give low values 1.01 | locus YMR078C, strain ctf18, hits give low values 1.02 | locus YMR223W, strain ubp8, hits give low values 1.01 | [18] 1 | [9] 0.998 | locus YNL067W, strain RPL9B, hits give low values 1.01 | [26] 0.992 | locus YNL233W, strain BNI4, hits give low values 1.01 | locus YNL250W, strain rad50, hits give low values 1.02 | locus YNL271C, strain bni1, hits give low values 1.02 | locus YNL298W, strain CLA4, hits give low values 1.04 | locus YNL307C, strain MCK1, hits give low values 1.03 | [19] 0.993 | locus YNR052C, strain pop2, hits give low values 1.02 | locus YOL006C, strain TOP1, hits give low values 1.04 | locus YOL012C, strain htz1 0.58 | locus YOL147C, strain pex11, hits give low values 1.04 | [27] 1.01 | locus YOR069W, strain VPS5, hits give low values 0.997 | locus YOR136W, strain idh2, hits give low values 1.02 | locus YOR144C, strain elg1, hits give low values 1.01 | locus YOR184W, strain ser1, hits give low values 1.03 | [28] 1.04 | locus YOR316C, strain cot1, hits give low values 1.04 | [16] 0.995 | [29] 1.16 | locus YPR119W, strain clb2, hits give low values 1 | locus YPR141C, strain kar3, hits give low values 1 | locus YPR163C, strain tif3, hits give low values 1.06 | locus YPR167C, strain met16, hits give low values 1.01 | strain wtn01, hits give low values 1.04

CC1SC(c2cccnc2)N(c2ccc(Cl)cc2)C1=O (stereo unspecified)
active: locus YDL132W, strain cdc53, hits give low values 0.894 | locus YDL214C, strain PRR2, hits give low values 0.6 | locus YDR052C, strain DBF4, hits give low values 0.906 | locus YDR054C, strain cdc34, hits give low values 0.828 | locus YDR477W, strain SNF1, hits give low values 0.411 | locus YER123W, strain YCK3, hits give low values 0.466 | locus YER133W, strain GLC7, hits give low values 0.421 | locus YFR019W, strain FAB1, hits give low values 0.43 | locus YGR040W, strain KSS1, hits give low values 0.397 | locus YGR052W, strain FMP48, hits give low values 0.374 | [22] 0.441 | locus YHR082C, strain KSP1, hits give low values 0.4 | [23] 0.215 | locus YJL157C, strain FAR1, hits give low values 0.635 | [24] 0.284 | locus YKL067W, strain YNK1, hits give low values 0.673 | locus YKL203C, strain TOR2, hits give low values 0.331 | [25] 0.455 | locus YLR133W, strain CKI1, hits give low values 0.478 | locus YLR403W, strain SFP1, hits give low values 0.346 | locus YMR205C, strain PFK2 (second series), hits give low values 0.64 | locus YNL020C, strain ARK1, hits give low values 0.599 | [26] 0.393 | locus YNL307C, strain MCK1 (second series), hits give low values 0.462 | locus YOR119C, strain RIO1, hits give low values 0.295 | [28] 0.47 | locus YPL031C, strain PHO85, hits give low values 0.434 | locus YPL153C, strain RAD53, hits give low values 0.47 | locus YPL204W, strain HRR25, hits give low values 0.46 | [29] 0.435
inactive: locus YAR019C, strain CDC15, hits give low values 0.948 | locus YBL105C, strain PKC1, hits give low values 0.971 | locus YBR135W, strain CKS1, hits give low values 0.964 | locus YBR136W, strain MEC1, hits give low values 0.959 | locus YBR160W, strain CDC28, hits give low values 0.967 | locus YDL017W, strain CDC7, hits give low values 0.972 | locus YDL028C, strain MPS1, hits give low values 0.955 | [20] 0.928 | locus YDL108W, strain KIN28, hits give low values 0.951 | locus YDR226W, strain ADK1, hits give low values 0.932 | locus YFL009W, strain cdc4, hits give low values 0.931 | locus YFL029C, strain CAK1, hits give low values 0.926 | locus YFR003C, strain YPI1, hits give low values 0.972 | locus YFR028C, strain CDC14, hits give low values 0.945 | locus YGR092W, strain DBF2, hits give low values 0.904 | [21] 0.871 | locus YHR205W, strain SCH9, hits give low values 0.725 | locus YIL147C, strain SLN1, hits give low values 0.952 | locus YJL128C, strain PBS2, hits give low values 0.987 | locus YJR016C, strain ILV3, hits give low values 0.926 | locus YJR066W, strain TOR1 (second series), hits give low values 0.704 | locus YKL048C, strain ELM1, hits give low values 0.922 | locus YKL101W, strain HSL1, hits give low values 0.779 | locus YKL193C, strain SDS22, hits give low values 0.947 | locus YML070W, strain DAK1, hits give low values 0.694 | locus YMR001C, strain CDC5, hits give low values 0.936 | locus YMR277W, strain FCP1, hits give low values 0.969 | locus YNL006W, strain LST8, hits give low values 0.967 | locus YNL161W, strain CBK1, hits give low values 0.953 | locus YNL207W, strain RIO2, hits give low values 0.91 | locus YNL222W, strain SSU72, hits give low values 0.96 | locus YOL078W, strain AVO1, hits give low values 0.937 | [27] 0.919 | locus YOR329C, strain SCD5, hits give low values 0.953 | locus YPL209C, strain IPL1, hits give low values 0.969 | locus YPR025C, strain CCL1, hits give low values 0.961 | locus YPR106W, strain ISR1, hits give low values 0.957 | locus YPR111W, strain DBF20, hits give low values 0.965 | strain NNK1, hits give low values 0.944 | strain TSCII, hits give low values 0.946
